Bioassay records (PubChem BioAssay)
The list is not random: actives were taken first. Their share in the collection is about 9.2%.
Rab9 prom act – Rab9 promoter activation. Huh7 Rab9 promoter-luciferase reporter, luminescence, 24 h. Potency, µM (doses to about 9.22 µM), hits mostly activators. hit rate 2.8% among 320,000. AID 485297; note: nearly all actives have a fitted effect of over 60% in size
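Luminescence from Amplite-detected luciferase (10 minutes, ambient) reports Rab9 promoter activation. Before that, stable Rab9-luciferase Huh7 cells (1500/well, reduced-serum OP-MEM I plus 10% FBS) were exposed to compound for 24 hours at 37C.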
FLuc modulator – inhibits or activates purified firefly luciferase, miR-21 counter-screen | purified FLuc, Km substrates, luminescence inhibition | AID 588342 | hit rate 6.9% among 360,000 | P08659 | Potency, µM (titrated, usually from 57.5 µM), actives largely listed as inhibitors; note: nearly all actives have a fitted effect of over 55% in size
Target sequence (P08659 whole entry, looked up): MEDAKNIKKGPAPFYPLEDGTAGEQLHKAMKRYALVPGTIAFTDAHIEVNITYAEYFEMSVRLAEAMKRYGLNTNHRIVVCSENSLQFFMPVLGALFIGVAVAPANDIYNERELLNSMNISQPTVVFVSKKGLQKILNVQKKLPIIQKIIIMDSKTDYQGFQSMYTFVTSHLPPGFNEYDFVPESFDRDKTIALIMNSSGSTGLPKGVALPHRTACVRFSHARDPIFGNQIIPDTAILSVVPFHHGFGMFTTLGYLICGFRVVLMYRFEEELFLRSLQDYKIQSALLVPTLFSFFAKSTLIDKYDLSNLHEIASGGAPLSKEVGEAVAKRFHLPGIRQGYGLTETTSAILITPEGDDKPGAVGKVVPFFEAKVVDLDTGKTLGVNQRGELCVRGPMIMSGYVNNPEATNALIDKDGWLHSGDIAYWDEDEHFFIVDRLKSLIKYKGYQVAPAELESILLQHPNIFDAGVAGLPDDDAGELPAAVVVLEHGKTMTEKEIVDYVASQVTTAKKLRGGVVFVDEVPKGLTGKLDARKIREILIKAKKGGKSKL
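Purified P. pyralis luciferase (10nM final) with 10uM D-luciferin and 10uM ATP (Km levels) in 50mM Tris acetate pH 7.5, 10mM Mg acetate, 0.01% Tween-20, 0.05% BSA; qHTS 6-point titration, ~60 µM downward; luminescence read.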
SMN2 splice enh – increases expression of the SMN2 splice variant; HEK293 SMN2-luciferase splicing reporter, luminescence, 30-36 h; Potency, µM (titrated, usually from 46.1 µM), actives largely listed as activators; hit rate 2.8% among 210,000; AID 1458; note: nearly all actives have a fitted effect of over 55% in size
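qHTS luciferase splicing reporter: luminescence rises when SMN2 exon 7 is included in transfected HEK293 cells. Compound exposure lasted 30-36 h at 37C, with 4.5 mM final sodium butyrate as control, followed by a ONE-Glo read.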
ELG1 repair inh – inhibitors of ELG1-dependent DNA repair in HEK293T cells; HEK293T ELG1-luciferase reporter, luminescence, 16 h; DNA damage induced by 5-fluorouridine; Potency, µM (series often up to 46.1 µM), hits mostly inhibitors; hit rate 2.3% among 330,000; note: nearly all actives have a fitted effect of over 55% in size
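Luminescence from the luciferase reporter, measured 30 min after ONE-Glo reagent at room temperature, was the read-out. Beforehand, 2,000 cells per well were exposed for 16 hr at 37 °C to 5-fluorouridine together with compound or vehicle.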
ELG1 genotox – inducers of genotoxicity in HEK293T ELG1-luciferase cells | HEK293T ELG1-luciferase reporter, luminescence, 16 h | Potency, µM (doses to about 46 µM), most hits filed as activators | hit rate 1.3% among 330,000; note: nearly all actives have a fitted effect of over 60% in size
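16 hr compound incubation (37 °C, 5% CO2) of HEK293T cells carrying luciferase-tagged ELG1; luciferase then measured by ONE-Glo luminescence after 30 min at RT.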
NPC1 prom act – NPC1 promoter activation. Huh7 NPC1 promoter luciferase reporter, 24 h. Potency, µM (highest dose often 9.22 µM), hits mostly activators. hit rate 2.4% among 320,000. AID 485313; note: nearly all actives have a fitted effect of over 60% in size
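Quantitative HTS used a cell-based reporter: Huh7 cells stably bearing the NPC1 promoter upstream of luciferase were treated with compounds for 24 h, and promoter activation was read as luminescence.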
Hits are given with their value; – = inactive; ? = inconclusive; · = no result given; [ ] = dose if it differs, or a comment. Calls come from the whole dose curve; as a rule, active = well fitted curve in the direction sought with a large enough effect; inconclusive = small, poorly fitted or top-dose-only effect, or another doubt; inactive = no such curve, though single readings can be large; an effect the other way counts as inactive or inconclusive.

SMILES | Rab9 prom act | FLuc modulator | SMN2 splice enh | ELG1 repair inh | ELG1 genotox | NPC1 prom act
CCOC(=O)CSc1nc(C)c(C(=O)OCC)s1 | – | – | – | – | – | –
O=C(CSc1ncn[nH]1)Nc1ccc2c(c1)OCCO2 | ? | ? | – | ? | ? | –
CC(C)c1cc(C(F)(F)F)n2nc(C(=O)Nc3ccc4c(c3)OCO4)cc2n1 | ? | 12µM | – | ? | ? | –
COC(=O)/C=C/c1cnc[nH]1 | – | – | · | – | – | –
CCOC(=O)N1CCC(NC(=O)c2ccc3c(c2)N(Cc2ccc(F)cc2)C(=O)c2ccccc2S3=O)CC1 (stereo not drawn) | · | – | – | · | · | ·
CN1C(=O)/C(=C\c2ccccc2)Sc2ccc(C(=O)N3CCN(c4ccccn4)CC3)cc21 | – | ? | – | – | – | –
O=C(Nc1cc([N+](=O)[O-])ccc1F)C1CCN(S(=O)(=O)c2cccs2)CC1 | · | · | · | – | – | ·
Cc1cc(C(=O)CSc2nnc(N)s2)c(C)n1Cc1ccco1 | 0.45µM | 3µM | ? | ? | 1.8µM | 0.45µM
CCCc1cc(=O)n2c(nc3ccccc32)[nH]1 | ? | 17µM | ? | ? | ? | –
Cc1sc2ncnc(Sc3ccccc3C(=O)Nc3ccc(Br)cc3)c2c1C | – | – | · | ? | – | –
C=CCNC(=O)CCc1nnc(C2(c3ccc(Cl)cc3)CCC2)o1 | 3.2µM | 17µM | 8.9µM | ? | ? | –
CCCc1cc(NCc2ccccn2)n2nc(C)c(-c3ccccc3)c2n1 | – | – | · | 21µM | – | –
CC1CN(C(=O)CSc2nnc(NC(=O)NC(C)(C)C)s2)CC(C)O1 (stereo not drawn) | – | 24µM | · | – | – | –
O=C(NCCc1ccccc1)C(c1cccs1)N(C(=O)CCl)c1ccc(Cl)cc1 (stereo not drawn) | – | – | – | 18µM | – | –
Cc1ccc(C(=O)OCC(=O)N2CCCC2)cc1 | ? | ? | · | ? | ? | –
Cc1cc(C(F)(F)F)c(C#N)c(N2CCOCC2)n1 | – | – | – | – | – | –
COc1ccc(OCc2cc(C(=O)NCC3CCOCC3)no2)c(Cl)c1 | ? | 13µM | · | ? | ? | ?
COc1ccc(C(=O)CSc2nc3cc(C(=O)NC4CCCC4)ccc3c(=O)n2CC2CCCO2)cc1 (stereo not drawn) | · | – | · | · | · | ·
CCCOc1c(Cl)cc(C(=O)N(Cc2cccc(OC)c2)C2CCS(=O)(=O)C2)cc1Cl (stereo not drawn) | · | – | – | · | · | ·
COc1cccc2c(Cl)c(CCCl)c(C)nc12 | – | 21µM | – | – | – | –
Cc1c(CC(=O)NCC(=O)O)c(=O)oc2cc3oc4c(c3cc12)CCCC4 | –[1.84 µM] | 15.1µM | · | – | – | –
C/C(=N\NC(=O)OC(C)(C)C)c1ccccc1Br | ? | 21µM | – | ? | ? | ?
COc1ccc(C2=C(C(C)=O)Sc3nnc(-c4ccc(Cl)cc4)n3N2C(C)=O)cc1OC | · | – | · | · | · | ·
C#CCn1cc(/C=N/Nc2nc3ccccc3[nH]2)c2ccccc21 | – | 19µM | ? | ? | – | –
COc1ccc(C2=NC(c3ccccc3)=Nc3ccc(C)cc3N2)cc1 | · | ? | – | · | · | ·
COC(=O)c1cccc(NC(=O)c2ccccc2)c1 | ? | ? | · | ? | – | –
Cc1sc(NC(=O)C2CSC3(C)CCC(=O)N23)nc1-c1ccc(F)cc1 (stereo not drawn) | – | – | · | 18.3µM | – | –
COc1ccc(CC(=O)Nc2cc3oc4ccccc4c3cc2OC)cc1 | ? | 15µM | 14µM | ? | – | ?
c1ccc(C2=NN(c3ccccc3)CC2)cc1 | 3.5µM | 3.4µM | · | ? | ? | 2.8µM
